According to the supplement of paper PMC6378613:

Compound: Cc1ccc(-c2ccc3c(ccc4sc5c(c43)NC[C@@H](C)NC5=O)n2)cn1
Test: kinase activity remaining relative to vehicle control; higher = less inhibition
Description: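 In vitro radiometric kinase profiling of the MK2 inhibitor PF-3644022 at 0.1, 1 and 10 µM against a panel of kinases (MRC International Centre for Kinase Profiling, Dundee). Read-out is % kinase activity remaining relative to the vehicle control, mean of n=2.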

UniProt P12931, sequence (P12931 whole entry, looked up): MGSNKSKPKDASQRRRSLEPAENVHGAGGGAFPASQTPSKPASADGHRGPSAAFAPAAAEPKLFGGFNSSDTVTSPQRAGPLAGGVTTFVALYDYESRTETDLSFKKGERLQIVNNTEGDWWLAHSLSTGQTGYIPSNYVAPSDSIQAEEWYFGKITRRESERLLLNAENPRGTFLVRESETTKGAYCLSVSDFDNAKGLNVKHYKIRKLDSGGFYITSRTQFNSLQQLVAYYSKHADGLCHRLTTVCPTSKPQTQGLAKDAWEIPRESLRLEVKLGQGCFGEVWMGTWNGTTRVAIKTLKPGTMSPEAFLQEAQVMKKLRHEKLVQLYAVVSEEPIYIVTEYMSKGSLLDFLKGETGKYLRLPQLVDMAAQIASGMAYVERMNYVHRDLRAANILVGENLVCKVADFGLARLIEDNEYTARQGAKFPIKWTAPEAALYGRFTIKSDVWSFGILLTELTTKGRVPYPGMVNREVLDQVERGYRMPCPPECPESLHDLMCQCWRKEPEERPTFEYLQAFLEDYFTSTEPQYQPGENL
UniProt Q15569, sequence (Q15569 whole entry, looked up): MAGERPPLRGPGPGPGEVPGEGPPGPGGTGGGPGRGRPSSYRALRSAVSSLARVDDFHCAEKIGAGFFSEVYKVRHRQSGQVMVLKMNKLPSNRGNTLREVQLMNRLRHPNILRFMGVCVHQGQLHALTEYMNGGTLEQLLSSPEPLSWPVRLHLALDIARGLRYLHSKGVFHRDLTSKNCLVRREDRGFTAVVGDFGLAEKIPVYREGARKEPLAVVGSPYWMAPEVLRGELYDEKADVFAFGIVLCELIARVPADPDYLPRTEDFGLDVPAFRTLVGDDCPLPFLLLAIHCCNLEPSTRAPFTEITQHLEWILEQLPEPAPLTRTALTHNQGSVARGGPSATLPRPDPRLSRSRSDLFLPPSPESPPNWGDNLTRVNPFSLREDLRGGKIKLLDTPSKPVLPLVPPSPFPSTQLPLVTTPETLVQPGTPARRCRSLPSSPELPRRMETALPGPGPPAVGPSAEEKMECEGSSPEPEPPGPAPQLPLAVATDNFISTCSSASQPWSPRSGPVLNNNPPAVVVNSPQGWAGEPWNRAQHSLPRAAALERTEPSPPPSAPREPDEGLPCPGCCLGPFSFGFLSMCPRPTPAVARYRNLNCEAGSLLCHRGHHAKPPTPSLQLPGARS
UniProt P43403, sequence (P43403 whole entry, looked up): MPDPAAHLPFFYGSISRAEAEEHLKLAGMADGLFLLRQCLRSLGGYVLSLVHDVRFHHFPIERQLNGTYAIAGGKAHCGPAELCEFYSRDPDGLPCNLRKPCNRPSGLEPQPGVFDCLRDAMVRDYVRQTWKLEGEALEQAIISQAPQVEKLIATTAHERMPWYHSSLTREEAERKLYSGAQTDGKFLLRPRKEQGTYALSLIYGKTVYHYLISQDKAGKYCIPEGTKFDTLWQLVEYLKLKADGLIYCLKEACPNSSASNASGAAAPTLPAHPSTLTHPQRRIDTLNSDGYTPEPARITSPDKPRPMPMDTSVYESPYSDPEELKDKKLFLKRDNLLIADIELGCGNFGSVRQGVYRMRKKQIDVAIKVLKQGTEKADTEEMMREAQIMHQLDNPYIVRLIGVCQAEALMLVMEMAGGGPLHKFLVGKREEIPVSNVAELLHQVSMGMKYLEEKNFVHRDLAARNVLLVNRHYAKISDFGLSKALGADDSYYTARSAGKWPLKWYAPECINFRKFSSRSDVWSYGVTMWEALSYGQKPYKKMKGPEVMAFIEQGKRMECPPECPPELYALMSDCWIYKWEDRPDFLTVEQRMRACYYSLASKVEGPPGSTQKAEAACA
UniProt P51812, sequence (P51812 whole entry, looked up): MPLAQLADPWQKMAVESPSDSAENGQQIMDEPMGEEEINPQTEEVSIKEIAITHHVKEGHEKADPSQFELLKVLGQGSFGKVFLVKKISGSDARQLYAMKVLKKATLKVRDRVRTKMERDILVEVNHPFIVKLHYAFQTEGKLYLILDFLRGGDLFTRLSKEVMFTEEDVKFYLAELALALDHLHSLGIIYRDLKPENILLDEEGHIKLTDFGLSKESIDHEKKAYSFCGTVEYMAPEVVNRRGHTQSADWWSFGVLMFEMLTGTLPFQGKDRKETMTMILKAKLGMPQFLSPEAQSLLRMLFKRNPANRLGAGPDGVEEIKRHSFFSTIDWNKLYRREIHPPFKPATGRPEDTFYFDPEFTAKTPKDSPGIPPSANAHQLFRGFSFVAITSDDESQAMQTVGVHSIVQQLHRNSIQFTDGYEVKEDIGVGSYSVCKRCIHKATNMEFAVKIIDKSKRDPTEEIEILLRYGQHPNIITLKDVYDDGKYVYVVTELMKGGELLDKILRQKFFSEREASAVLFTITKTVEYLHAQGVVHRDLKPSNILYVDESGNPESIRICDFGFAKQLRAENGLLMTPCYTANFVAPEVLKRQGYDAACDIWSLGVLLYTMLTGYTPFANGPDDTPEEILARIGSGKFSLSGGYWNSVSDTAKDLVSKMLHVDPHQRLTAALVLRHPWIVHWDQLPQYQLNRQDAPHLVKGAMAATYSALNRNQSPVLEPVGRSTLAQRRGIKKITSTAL
UniProt Q15831, sequence (Q15831 whole entry, looked up): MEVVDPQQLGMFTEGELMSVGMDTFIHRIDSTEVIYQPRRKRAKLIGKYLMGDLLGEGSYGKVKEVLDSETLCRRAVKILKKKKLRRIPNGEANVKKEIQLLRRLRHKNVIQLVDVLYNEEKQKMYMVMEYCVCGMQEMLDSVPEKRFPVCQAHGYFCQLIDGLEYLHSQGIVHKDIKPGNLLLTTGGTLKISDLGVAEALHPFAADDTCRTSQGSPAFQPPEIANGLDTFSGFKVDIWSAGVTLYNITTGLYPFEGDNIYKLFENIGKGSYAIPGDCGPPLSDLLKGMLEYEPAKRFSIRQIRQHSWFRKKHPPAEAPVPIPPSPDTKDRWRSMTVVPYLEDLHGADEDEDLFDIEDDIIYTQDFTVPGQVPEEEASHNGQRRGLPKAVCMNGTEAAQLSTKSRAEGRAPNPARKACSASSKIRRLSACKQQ
UniProt Q9H422, sequence (Q9H422 whole entry, looked up): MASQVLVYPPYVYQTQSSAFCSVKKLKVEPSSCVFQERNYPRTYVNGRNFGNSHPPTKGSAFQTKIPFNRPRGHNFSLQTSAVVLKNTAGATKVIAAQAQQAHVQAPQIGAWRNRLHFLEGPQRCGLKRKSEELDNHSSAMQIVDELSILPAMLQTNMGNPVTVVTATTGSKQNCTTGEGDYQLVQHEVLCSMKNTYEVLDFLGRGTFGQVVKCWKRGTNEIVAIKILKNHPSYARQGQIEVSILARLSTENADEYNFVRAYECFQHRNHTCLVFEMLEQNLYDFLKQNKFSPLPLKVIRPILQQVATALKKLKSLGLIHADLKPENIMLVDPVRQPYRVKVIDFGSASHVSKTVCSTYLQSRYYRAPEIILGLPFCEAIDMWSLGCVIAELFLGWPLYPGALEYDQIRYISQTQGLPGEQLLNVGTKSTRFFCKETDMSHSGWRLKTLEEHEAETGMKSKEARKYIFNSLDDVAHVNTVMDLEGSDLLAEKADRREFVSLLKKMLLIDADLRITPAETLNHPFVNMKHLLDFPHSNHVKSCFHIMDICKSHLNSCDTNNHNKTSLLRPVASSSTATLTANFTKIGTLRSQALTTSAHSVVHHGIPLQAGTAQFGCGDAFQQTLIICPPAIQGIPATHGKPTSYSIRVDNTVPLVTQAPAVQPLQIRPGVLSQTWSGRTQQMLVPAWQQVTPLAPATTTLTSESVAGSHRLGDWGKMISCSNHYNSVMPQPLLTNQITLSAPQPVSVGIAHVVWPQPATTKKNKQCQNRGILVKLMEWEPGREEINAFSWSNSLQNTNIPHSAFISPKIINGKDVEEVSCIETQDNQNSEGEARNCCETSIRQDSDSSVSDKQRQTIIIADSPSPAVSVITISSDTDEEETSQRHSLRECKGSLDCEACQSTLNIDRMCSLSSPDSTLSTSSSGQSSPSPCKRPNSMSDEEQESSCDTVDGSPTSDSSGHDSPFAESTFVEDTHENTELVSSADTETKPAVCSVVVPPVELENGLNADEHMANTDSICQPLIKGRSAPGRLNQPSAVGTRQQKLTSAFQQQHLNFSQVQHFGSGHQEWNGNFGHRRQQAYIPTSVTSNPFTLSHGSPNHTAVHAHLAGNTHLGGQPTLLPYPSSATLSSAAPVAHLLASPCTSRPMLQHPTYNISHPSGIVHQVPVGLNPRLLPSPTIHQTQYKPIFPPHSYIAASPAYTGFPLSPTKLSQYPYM
UniProt Q9HC98, sequence (Q9HC98 whole entry, looked up): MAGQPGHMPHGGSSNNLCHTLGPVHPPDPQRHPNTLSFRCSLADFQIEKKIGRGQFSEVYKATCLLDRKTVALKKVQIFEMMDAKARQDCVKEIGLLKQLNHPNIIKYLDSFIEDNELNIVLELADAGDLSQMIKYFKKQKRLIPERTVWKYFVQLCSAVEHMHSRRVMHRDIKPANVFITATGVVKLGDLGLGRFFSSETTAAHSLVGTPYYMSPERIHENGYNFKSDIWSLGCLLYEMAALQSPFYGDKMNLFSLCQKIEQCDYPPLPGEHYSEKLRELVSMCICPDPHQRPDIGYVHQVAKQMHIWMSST

Q: AMPK was tested. Which kinase activity remaining (inhibitor concentration 0.1 µM) did it give?
A: 93%

Q: What about the kinase activity remaining (inhibitor concentration 1 µM) of the same target?
A: 38%

Q: What about the kinase activity remaining (inhibitor concentration 10 µM) of the same target?
A: 9%

Q: With TAK1 as the target, how does the kinase activity remaining (inhibitor concentration 0.1 µM) read?
A: 113%

Q: And the kinase activity remaining (inhibitor concentration 1 µM)?
A: 109%

Q: What about the kinase activity remaining (inhibitor concentration 10 µM) of the same target?
A: 70%

Q: ZAP70 (UniProt P43403) was tested. Which kinase activity remaining (inhibitor concentration 0.1 µM) did it give?
A: 93%

Q: And the kinase activity remaining (inhibitor concentration 1 µM)?
A: 100%

Q: And the kinase activity remaining (inhibitor concentration 10 µM)?
A: 95%

Q: For RSK2 (UniProt P51812), which kinase activity remaining (inhibitor concentration 0.1 µM) is on record?
A: 104%

Q: And the kinase activity remaining (inhibitor concentration 1 µM)?
A: 79%

Q: And the kinase activity remaining (inhibitor concentration 10 µM)?
A: 50%

Q: What does the source list for EPH-B4?
A: kinase activity remaining (inhibitor concentration 0.1 µM): 110%; kinase activity remaining (inhibitor concentration 1 µM): 106%; kinase activity remaining (inhibitor concentration 10 µM): 99%

Q: What does the source list for IKK epsilon?
A: kinase activity remaining (inhibitor concentration 0.1 µM): 98%; kinase activity remaining (inhibitor concentration 1 µM): 95%; kinase activity remaining (inhibitor concentration 10 µM): 44%

Q: What does the source list for LKB1 (UniProt Q15831)?
A: kinase activity remaining (inhibitor concentration 0.1 µM): 118%; kinase activity remaining (inhibitor concentration 1 µM): 103%; kinase activity remaining (inhibitor concentration 10 µM): 97%

Q: What does the source list for NEK6 (UniProt Q9HC98)?
A: kinase activity remaining (inhibitor concentration 0.1 µM): 109%; kinase activity remaining (inhibitor concentration 1 µM): 96%; kinase activity remaining (inhibitor concentration 10 µM): 66%

Q: HIPK3 (UniProt Q9H422) was tested. Which kinase activity remaining (inhibitor concentration 0.1 µM) did it give?
A: 112%

Q: And the kinase activity remaining (inhibitor concentration 1 µM)?
A: 108%

Q: And the kinase activity remaining (inhibitor concentration 10 µM)?
A: 96%

Q: For Src (UniProt P12931), which kinase activity remaining (inhibitor concentration 0.1 µM) is on record?
A: 110%

Q: What about the kinase activity remaining (inhibitor concentration 1 µM) of the same target?
A: 116%

Q: And the kinase activity remaining (inhibitor concentration 10 µM)?
A: 100%

Q: Which results are given for TESK1 (UniProt Q15569)?
A: kinase activity remaining (inhibitor concentration 0.1 µM): 112%; kinase activity remaining (inhibitor concentration 1 µM): 111%; kinase activity remaining (inhibitor concentration 10 µM): 101%

Q: What does the source list for IKK beta?
A: kinase activity remaining (inhibitor concentration 0.1 µM): 115%; kinase activity remaining (inhibitor concentration 1 µM): 109%; kinase activity remaining (inhibitor concentration 10 µM): 101%

Q: Which kinase activity remaining (inhibitor concentration 0.1 µM) does the source give for ROCK 2 here?
A: 112%

Q: And the kinase activity remaining (inhibitor concentration 1 µM)?
A: 96%

Q: And the kinase activity remaining (inhibitor concentration 10 µM)?
A: 95%
